Our source for the outcome and AC50 values is PubChem BioAssay (EPA / NIEHS).

Results filed as inconclusive are left out. Activity calls are given as the source filed them. How the source made its calls, unless noted: active means hit-call score of the fitted dose curve at least 0.9, where 1 is the maximum; inactive means score below 0.9.

Experiment [1] can be described thus: CCTE_Shafer_MEA_acute_burst_percentage_mean: CCTE's Neural Acute Assay for Percentage of Spikes in a Burst, Shafer Lab (AID 2284017).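 On AC50: curve fitted for loss of signal so potency reflects decreased burst percentage.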 The procedure, abridged: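 Compounds were tested at 0.03-40 uM on primary rat cortical neuron networks grown over microelectrodes, with at least three wells per compound. Spontaneous firing was recorded for 40 min before and 40 min after dosing, and the change in burst percentage was computed per well.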

A short description of experiment [2]: CCTE_Shafer_MEA_acute_burst_percentage_std: CCTE's Neural Acute Assay for Standard Deviation of Burst Percentage, Shafer Lab (AID 2284018).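 Further: fitted in the negative direction so actives lower burst percentage SD.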 The procedure, abridged: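 Primary rat cortical neurons on 16-electrode MEA wells were recorded 40 min at baseline (DIV 13 or 15), then 40 min after compound (0.03-40 uM), at 37 C. Well value is SD across electrodes of spikes-in-bursts/total spikes; endpoint is percent change, DMSO-referenced.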

Experiment [3] is described as follows: CCTE_Shafer_MEA_acute_per_network_burst_spike_number_mean: CCTE's Neural Acute Assay for Average Number of Spikes in a Network Burst, Shafer Lab (AID 2284019).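 On AC50: curve fitted for loss of signal so actives reduce spikes per network burst.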 The method in brief: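 Acute exposure of rat primary cortical networks (DIV 13/15) on MEAs; adaptive spike detection at 8x rms noise, 37 C. Percent change in spikes per network burst after 40 min with compound (0.03-40 uM), negative direction vs DMSO.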

Experiment [4] in a line: CCTE_Shafer_MEA_acute_per_network_burst_electrodes_number_mean: CCTE's Neural Acute Assay for Mean Number of Electrodes in a Network Burst, Shafer Lab (AID 2284021).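 Further: curves fitted for decreases only so hits reduce electrodes per burst.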 The procedure, abridged:
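Rat primary cortical neurons on 48-well MEAs, DIV 13 or 15, were treated at 0.03-40 uM. Spikes were detected at 8x rms noise and recorded at 37 C. The mean electrodes per network burst in a 40 min exposure recording was expressed as percent change from a 40 min baseline.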

Experiment [5] is described as follows: CCTE_Shafer_MEA_acute_network_burst_percentage: CCTE's Neural Acute Assay for Percentage of Network Bursts, Shafer Lab (AID 2284022).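 Further: curves fitted for loss so actives lower network burst percentage.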 The method in brief: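 Rat primary cortical neuron networks on 48-well MEA plates, DIV 13 or 15, treated acutely with compound (0.03-40 uM, at least three wells). Percent of spikes within network bursts compared between 40-min recordings before and during exposure at 37 C, expressed as percent change.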

Experiment [6] deals with Estrogen receptor (Homo sapiens) (UniProt P03372). The experiment in a line: CCTE_Deisenroth_AIME_96WELL_LUC_Active: CCTE's 96-well Estrogen Receptor Transactivation Assay with AIME metabolic competence (ERTA luciferase; metabolism positive), Deisenroth Lab (AID 2284023; active means hit-call score of the fitted dose curve at least 0.9, where 1 is the maximum). The procedure, abridged:
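Metabolism-positive mode: induced rat hepatic S9 in alginate microspheres conditions test solutions (0.002 - 200 uM, 10 points) for 2 hours. VM7Luc4E2 ER luciferase reporter cells then exposed 24 h; positive-direction fit against 17beta-estradiol, n=4 typical.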

A short description of experiment [7]: CCTE_Shafer_MEA_acute_cross_correlation_area: CCTE's Neural Acute Assay for Area of Cross Correlation, Shafer Lab (AID 2284024).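 Further: curves fitted for loss of cross-correlation area so actives lower synchrony.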 The procedure, abridged: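 Rat primary cortical neurons on 48-well MEA, DIV 13 or 15; compounds 0.03-40 uM. Baseline and post-exposure 40 min recordings at 37 C; percent change in area under pooled inter-electrode cross-correlation near zero lag, relative to DMSO.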

For experiment [8], the target named is Estrogen receptor (Homo sapiens) (UniProt P03372). The experiment in a line: CCTE_Deisenroth_AIME_96WELL_LUC_Inactive: CCTE's 96-well Estrogen Receptor Transactivation Assay without AIME metabolic competence (ERTA luciferase; metabolism negative), Deisenroth Lab (AID 2284025; active means hit-call score of the fitted dose curve at least 0.9, where 1 is the maximum). The procedure, abridged: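 Metabolism-negative arm: chemicals (0.002–200 uM, 10 points) incubated 2 h with alginate-water microspheres, then medium moved onto VM7Luc4E2 cells for 24 h luciferase read-out. Positive direction vs 17beta-estradiol; n≥4 experiments.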
Chain of Estrogen receptor (Homo sapiens) (P03372 whole entry, looked up): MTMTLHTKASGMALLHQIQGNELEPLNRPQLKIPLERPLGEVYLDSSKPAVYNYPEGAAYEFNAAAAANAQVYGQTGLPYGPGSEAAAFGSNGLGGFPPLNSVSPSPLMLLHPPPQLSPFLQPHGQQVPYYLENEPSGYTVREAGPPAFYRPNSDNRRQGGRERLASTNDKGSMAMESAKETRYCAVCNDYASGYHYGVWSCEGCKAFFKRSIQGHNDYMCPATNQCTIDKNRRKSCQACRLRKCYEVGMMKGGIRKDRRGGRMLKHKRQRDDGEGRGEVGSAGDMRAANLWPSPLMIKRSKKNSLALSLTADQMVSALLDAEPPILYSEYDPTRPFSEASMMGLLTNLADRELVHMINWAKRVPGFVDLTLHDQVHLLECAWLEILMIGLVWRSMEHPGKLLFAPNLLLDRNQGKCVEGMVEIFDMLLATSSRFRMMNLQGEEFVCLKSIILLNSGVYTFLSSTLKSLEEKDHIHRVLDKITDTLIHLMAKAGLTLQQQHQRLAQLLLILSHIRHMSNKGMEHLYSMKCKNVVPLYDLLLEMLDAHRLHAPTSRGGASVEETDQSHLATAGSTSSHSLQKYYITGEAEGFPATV

Experiment [9] is described as follows: CCTE_Shafer_MEA_acute_cross_correlation_HWHM: CCTE's Neural Acute Assay for Cross Correlation at Half Width at Half Maximum, Shafer Lab (AID 2284026).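 Further: percent change per well from pre-dose baseline in spike cross-correlogram half width; hits are a decrease in cross-correlogram half width relative to DMSO.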 The procedure, abridged:
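Rat primary cortical neurons on 48-well MEA plates; 40-min baseline and 40-min post-exposure recordings at 37 C on DIV 13 or 15, compounds 0.03-40 uM. Spikes detected at 8x rms noise; percent change in cross-correlogram HWHM per well vs baseline.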

Experiment [10] can be described thus: CCTE_Deisenroth_AIME_96WELL_CTox_Active: Cytotoxicity Assessment (CTOX) in CCTE's 96-well Estrogen Receptor Transactivation Assay with AIME metabolic competence (metabolism positive), Deisenroth Lab (AID 2284028; active means hit-call score of the fitted dose curve at least 0.9, where 1 is the maximum). The method in brief: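 Cytotoxicity in VM7Luc4E2 breast cells after 24 h exposure to medium from a 2 h metabolic pre-incubation with induced rat hepatic S9 in alginate microspheres; fluorescent live-cell protease readout, 10-point series 0.002–200 uM, n=4.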

A short description of experiment [11]: CCTE_Deisenroth_AIME_96WELL_CTox_Inactive: Cytotoxicity Assessment (CTOX) in CCTE's 96-well Estrogen Receptor Transactivation Assay without AIME metabolic competence (metabolism negative), Deisenroth Lab (AID 2284029; active means hit-call score of the fitted dose curve at least 0.9, where 1 is the maximum). The procedure, abridged: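 Cytotoxicity in VM7Luc4E2 breast cells was scored as loss of fluorescent signal from a live-cell protease substrate 24 h after exposure, using bidirectional curve fitting. Test media came from a 2 h metabolism-negative pre-incubation (alginate-water, no hepatic S9) of compounds at 0.002-200 uM, with at least four replicates.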

Experiment [12] can be described thus: CCTE_Deisenroth_AIME_384WELL_CTox_Active: Cytotoxicity Assessment (CTOX) in CCTE's 384-well Estrogen Receptor Transactivation Assay with AIME metabolic competence (metabolism positive), Deisenroth Lab (AID 2284037; active means hit-call score of the fitted dose curve at least 0.9, where 1 is the maximum;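 further: chemicals first conditioned 2 h by alginate-bound induced rat liver S9 before cells; activity means signal loss indicating cell death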). The method in brief:
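VM7Luc4E2 breast cells received medium pre-incubated 2 h with chemical over alginate microspheres holding induced male Sprague Dawley rat liver S9; viability read 24 h later by protease-substrate fluorescence. Loss of signal, bidirectional fit, 0.002–200 uM.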

A short description of experiment [13]: CCTE_Deisenroth_AIME_384WELL_CTox_Inactive: Cytotoxicity Assessment (CTOX) in CCTE's 384-well Estrogen Receptor Transactivation Assay without AIME metabolic competence (metabolism negative), Deisenroth Lab (AID 2284039; active means hit-call score of the fitted dose curve at least 0.9, where 1 is the maximum;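 further: cell viability via live-cell protease substrate cleaved to fluorescent probe; cells exposed 24 h to medium preincubated 2 h with alginate-water beads without S9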). The procedure, abridged:
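Fluorescence from a live-cell protease substrate, read after 24 h in VM7Luc4E2 cells, indicated viability. Test medium came from a 2 h AIME step without hepatic S9 (alginate-water microspheres); concentrations spanned 0.002 - 200 uM, single technical replicate per run.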

The target of experiment [14] is Estrogen receptor (Homo sapiens) (UniProt P03372). The experiment in a line: CCTE_Deisenroth_AIME_384WELL_LUC_Shift: CCTE's 384-well Estrogen Receptor Transactivation Assay with AIME metabolic competence data shift (ERTA luciferase; difference in metabolism positive and negative), Deisenroth Lab (AID 2284041).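 Further: shift is response with S9 minus without S9 so positive means metabolism raised ER signal.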 The method in brief: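 Here, parent compounds undergo 2 h phase I metabolism by PB/BNF-induced rat S9 before 24 h transactivation in VM7Luc4E2 cells; the curve models S9-positive minus S9-negative response over a 10-point series.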

A word on the AC50: it is the concentration at which the activity in the assay is half-maximal.

As to `Oc1ccc(O)cc1`, the compound was called inactive in experiment [1], in experiment [2], in experiment [3], in [4], in experiment [5] and in experiment [7]. The compound was called inactive in [9], in experiment [10] and in experiment [11]. The values for the concentration at half-maximal activity (AC50) in [6] and in experiment [8] were 50.2 µM (active) and 71.8 µM (active), respectively.
Turning to `CN(C)C(=O)NC1(c2ccccc2)CCN(CCC[C@]2(c3ccc(Cl)c(Cl)c3)CCCN(C(=O)c3ccccc3)C2)CC1`, the AC50 in [1] is 7.4 µM (active); in [2], 1.83 µM (active); in experiment [4] it was 2.99 µM (active); in experiment [5], 7.5 µM (active); in experiment [7], 0.00118 µM (active); in [9] it was 8.86 µM (active). Moreover, in experiment [3], the compound was called inactive.
With `Cc1c(C)c2c(c(C)c1O)CCC(C)(COc1ccc(CC3SC(=O)NC3=O)cc1)O2` (configuration not stated), the AC50 in [1] is 32.9 µM (active); in experiment [2] it was 33.1 µM (active); in experiment [3], 3.02 µM (active); in [9], 29.7 µM (active). For the same compound, the compound was classed as inactive in experiment [4], in experiment [5] and in experiment [7].
On to `CN(C)C(=O)NC1(c2ccccc2)CCN(CC[C@@]2(c3ccc(F)c(F)c3)CN(C(=O)c3ccccc3)CCO2)CC1`, for which the compound was called inactive in experiment [1], in experiment [2], in [3], in experiment [4] and in experiment [7]. Besides, the AC50 in experiment [5] is 5 µM (active); in experiment [9], 20 µM (active).
Consider `Cc1cc(Cc2ccc(N)c(C)c2)ccc1N`, for which the AC50 is 30 µM (active) in experiment [1], 29.9 µM (active) in [4], 29.6 µM (active) in experiment [5] and 26 µM (active) in experiment [9]. Also, the call in experiment [2], in experiment [3] and in experiment [7] was inactive.
As for `S=c1[nH]c2ccccc2s1`, the call in [10] was inactive.
Regarding `O=C(N[C@@H](c1ccccc1)[C@@H]1CCCCN1)c1cccc(C(F)(F)F)c1Cl`, the AC50 was 5 µM (active) in experiment [1]; 5 µM (active) in experiment [4]; 9.12 µM (active) in experiment [5]; 1.99 µM (active) in experiment [7]; 9.13 µM (active) in experiment [9]. Also, the compound was classed as inactive in experiment [2] and in experiment [3].
`Nc1nc(=S)c2[nH]cnc2[nH]1`: the results for the concentration at half-maximal activity (AC50) in experiment [1], in experiment [3] and in experiment [9] were 5.71 µM (active), 17.1 µM (active) and 32.2 µM (active), respectively. The call in [2], in experiment [4], in experiment [5], in experiment [7], in experiment [12] and in [13] was inactive. Moreover, the outcome in [14] was inactive.
